Measured values as given in PubChem BioAssay (Tox21).
Records with an inconclusive call do not appear. Calls of active or inactive are those of the source. Unless noted, calls come from the whole dose curve; as a rule, active = well fitted curve in the direction sought with a large enough effect in the repeat runs; inconclusive = weak or mixed curves; inactive = no such curve, though single readings can be large; an effect the other way counts as inactive or inconclusive.

What was measured:
[1] = qHTS RealTime-Glo MT Cell Viability Assay in HEK293 cells - 8 hour (AID 1224887); note: top concentration of the series differs between compounds; nearly all actives have a fitted effect of over 50% in size
Procedure, shortened: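 Nonlytic bioluminescent viability monitoring. HEK293 at 600 cells/well with reagent; 5 h settle; compound transfer by pintool; plates held at 37 C and read at set time points.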

[2] = A CellTox Green Cytotoxicity Assay to monitor cytotoxicity in HEK293 cells - 16 hour (AID 1224888); note: nearly all actives have a fitted effect of over 35% in size
Procedure, shortened: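 Cytotoxicity was tracked continuously in HEK293 cells by a DNA-binding dye excluded from viable cells. Compounds were transferred in DMSO 5 h after seeding; fluorescence was recorded at intervals up to 40 h.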

[3] = qHTS RealTime-Glo MT Cell Viability Assay in HepG2 cells - 0 hour (AID 1224889); note: nearly all actives have a fitted effect of over 50% in size
Procedure, shortened: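 Tox21 10K library screened in qHTS format on HepG2 cells carrying RealTime-Glo reagents. Compounds were added after a 5 h preincubation, and the luminescent signal from continuous culture was measured repeatedly during 40 h treatment.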

[4] = A CellTox Green Cytotoxicity Assay to monitor cytotoxicity in HepG2 cells - 8 hour (AID 1224890); note: nearly all actives have a fitted effect of over 45% in size
Procedure, shortened: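 Real-time, homogeneous cytotoxicity readout: dead-cell DNA staining by CellTox Green in HepG2 monolayers, fluorescence measured at timed intervals up to 40 h of continuous compound exposure.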

[5] = qHTS assay to identify small molecule antagonists of the estrogen receptor alpha (ER-alpha) signaling pathway using the BG1 cell line in the presence of 0.1 nM 17-beta-estradiol - cell viability counter screen (AID 1259241); note: nearly all actives have a fitted effect of over 40% in size
Procedure, shortened: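 Viability in VM7Luc4E2 cells after 22 hr compound exposure under 0.1 nM 17beta-estradiol stimulation, by CellTiter-Fluor.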

[6] = qHTS assay to identify small molecule antagonists of the androgen receptor (AR) signaling pathway using the MDA cell line in the presence of 0.5 nM R1881 - cell viability counter screen (AID 1259242); note: nearly all actives have a fitted effect of over 45% in size
Procedure, shortened: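 Cytotoxicity toward MDA-kb2 cells is measured by CellTiter-Fluor live-cell protease fluorescence after 16 hr compound exposure at 37C in the presence of 0.5 nM R1881 stimulator.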

[7] = biological target: Androgen receptor (Homo sapiens) (UniProt P10275); experiment: qHTS assay to identify small molecule antagonists of the androgen receptor (AR) signaling pathway using the MDA cell line in the presence of 0.5 nM R1881 (AID 1259243); note: nearly all actives have a fitted effect of over 50% in size
Sequence of Androgen receptor (Homo sapiens) (P10275 whole entry, looked up): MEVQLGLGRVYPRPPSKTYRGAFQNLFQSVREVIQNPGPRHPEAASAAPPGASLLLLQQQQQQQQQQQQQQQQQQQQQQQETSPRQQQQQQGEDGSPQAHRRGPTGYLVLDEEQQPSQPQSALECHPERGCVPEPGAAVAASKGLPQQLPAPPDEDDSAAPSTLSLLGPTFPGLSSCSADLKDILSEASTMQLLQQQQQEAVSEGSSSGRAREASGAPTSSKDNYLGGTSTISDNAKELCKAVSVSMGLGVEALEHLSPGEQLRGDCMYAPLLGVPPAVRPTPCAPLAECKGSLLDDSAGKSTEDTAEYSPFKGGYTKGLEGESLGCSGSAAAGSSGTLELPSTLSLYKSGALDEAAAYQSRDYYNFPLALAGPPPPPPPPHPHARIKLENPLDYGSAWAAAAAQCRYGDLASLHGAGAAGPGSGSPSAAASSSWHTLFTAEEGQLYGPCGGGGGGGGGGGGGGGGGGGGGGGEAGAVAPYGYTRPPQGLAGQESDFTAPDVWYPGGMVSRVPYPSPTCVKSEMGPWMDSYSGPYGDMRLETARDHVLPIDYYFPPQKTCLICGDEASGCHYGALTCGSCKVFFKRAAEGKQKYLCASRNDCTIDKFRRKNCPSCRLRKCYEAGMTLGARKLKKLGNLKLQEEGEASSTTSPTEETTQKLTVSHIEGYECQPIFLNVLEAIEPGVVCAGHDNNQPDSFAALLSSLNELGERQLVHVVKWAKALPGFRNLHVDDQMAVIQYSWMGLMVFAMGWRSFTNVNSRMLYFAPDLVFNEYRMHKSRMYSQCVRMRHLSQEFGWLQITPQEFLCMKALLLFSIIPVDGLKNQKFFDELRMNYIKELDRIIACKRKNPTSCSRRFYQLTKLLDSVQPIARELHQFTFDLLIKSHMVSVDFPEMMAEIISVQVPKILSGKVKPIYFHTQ
Procedure, shortened: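 Steps: seed MDA-kb2 cells, incubate 5 hr at 37C; pin-transfer compounds in DMSO; add R1881 to 0.5 nM final; incubate 16 hr; add ONE-Glo, wait 30 min at room temperature; read luminescence.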

[8] = biological target: Estrogen receptor (Homo sapiens) (UniProt P03372); experiment: qHTS assay to identify small molecule antagonists of the estrogen receptor alpha (ER-alpha) signaling pathway using the BG1 cell line in the presence of 0.1 nM 17-beta-estradiol (AID 1259244); note: nearly all actives have a fitted effect of over 50% in size
Sequence of Estrogen receptor (Homo sapiens) (P03372 whole entry, looked up): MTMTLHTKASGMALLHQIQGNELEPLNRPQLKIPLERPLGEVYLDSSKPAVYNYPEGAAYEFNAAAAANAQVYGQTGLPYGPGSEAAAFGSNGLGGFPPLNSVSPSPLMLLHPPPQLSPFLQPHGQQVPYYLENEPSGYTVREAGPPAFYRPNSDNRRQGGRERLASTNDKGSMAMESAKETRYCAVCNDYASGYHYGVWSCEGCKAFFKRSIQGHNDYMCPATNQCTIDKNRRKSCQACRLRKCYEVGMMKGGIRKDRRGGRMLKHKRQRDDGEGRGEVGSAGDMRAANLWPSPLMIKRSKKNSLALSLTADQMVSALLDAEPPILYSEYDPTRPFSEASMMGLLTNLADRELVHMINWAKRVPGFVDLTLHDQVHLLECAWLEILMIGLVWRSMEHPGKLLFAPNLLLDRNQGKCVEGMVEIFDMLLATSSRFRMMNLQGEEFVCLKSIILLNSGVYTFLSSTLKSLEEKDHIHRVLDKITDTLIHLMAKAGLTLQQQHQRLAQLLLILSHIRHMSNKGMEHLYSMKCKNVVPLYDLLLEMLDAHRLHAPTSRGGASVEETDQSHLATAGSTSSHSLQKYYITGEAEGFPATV
Procedure, shortened: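 After 5 days in hormone-depleted medium (charcoal-stripped serum, no phenol red), VM7Luc4E2 cells were seeded, incubated 24 h, then co-treated with compound and 0.1 nM (final) estradiol for 22 h before luminescence detection.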

[9] = qHTS assay to identify small molecule HDAC inhibitors (AID 1259364); note: nearly all actives have a fitted effect of over 45% in size; note: potency is the fitted concentration of half-maximal effect; for activity change, negative = inhibition: top concentration of the series differs between compounds
Procedure, shortened: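 Homogeneous cell-based luminescent assay of endogenous class I/II HDAC activity; HCT-116 cells, 2 h compound exposure, 30 min HDAC-Glo development at RT.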

[10] = qHTS assay to identify small molecule phospholipidosis (PLD) inducers (AID 1259344; active = well fitted curve in the direction sought with a large enough effect; an effect the other way counts as inactive or inconclusive)
Procedure, shortened: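 HepG2 cells grown on collagen I take up LipidTOX Red while exposed to compound for 24 h; after fixation they are imaged at 20x and pit metrics are extracted.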
% is set by controls: 0 for no effect and ±100 for the full control effect.

NNC(=O)OCc1ccccc1
inactive: outcome [1] | Potency [2] | Potency [3] | Potency [4] | outcome [5] | outcome [6] | Potency [7] | outcome [8] | Potency [9]

CCCc1ccc(O)c(OC)c1
inactive: outcome [1] | Potency [2] | Potency [3] | Potency [4] | outcome [5] | outcome [6] | outcome [8]

CC(C)C(=O)Nc1cccc(C2CN3CCSC3=N2)c1 (configuration not stated)
inactive: outcome [1] | Potency [2] | Potency [3] | Potency [4] | outcome [5] | outcome [6] | Potency [7] | outcome [8] | Potency [9]

CCOCCOCCOC(C)=O
inactive: outcome [1] | Potency [2] | Potency [3] | Potency [4] | outcome [5] | outcome [6]

Cc1nc2ccc(Cl)cc2[nH]1
inactive: outcome [1] | Potency [2] | Potency [3] | Potency [4] | outcome [5] | outcome [6] | outcome [8]

c1cc2ccc3ccc4ccc5cccc6c(c1)c2c3c4c56
inactive: activity change, negative = cytotoxicity [1] -6.75% [at 2.72 µM] | activity change [2] -11.1% [at 2.72 µM, stronger effect = higher value] | activity change, negative = cytotoxicity [3] 3.24% [at 2.72 µM] | cytotoxicity increase [4] -16.5% [at 2.72 µM] | activity change, negative = cytotoxicity [5] 10.7% [at 3.27 µM] | viability change, negative = cytotoxic [6] 1.62% [at 3.26 µM]

CC(C)(C)c1ccc(C(=O)CCCCl)cc1
inactive: outcome [1] | Potency [2] | Potency [3] | Potency [4] | outcome [5] | outcome [6] | outcome [8]

C/C(Cl)=C/CCl
inactive: outcome [1] | Potency [2] | Potency [3] | Potency [4] | outcome [5] | outcome [6] | Potency [7] | outcome [8] | Potency [9]

C=CC(C)(CCC=C(C)C)OC(=O)C(C)C (configuration not stated)
inactive: outcome [1] | Potency [2] | Potency [3] | Potency [4] | outcome [5] | outcome [6] | outcome [8]

CC(C)(C)C(=O)CC(=O)C(C)(C)C
inactive: outcome [1] | Potency [2] | Potency [3] | Potency [4] | outcome [5] | outcome [6] | outcome [8]

C=CCON/C(CCC)=C1\C(=O)CC(C)(C)C(C(=O)OC)=C1O
inactive: outcome [1] | Potency [2] | Potency [3] | Potency [4] | outcome [5] | outcome [6]

Cc1cc(=O)oc2cc(O[C@@H]3SC[C@@H](O)[C@H](O)[C@H]3O)ccc12
inactive: outcome [1] | Potency [2] | Potency [3] | Potency [4] | outcome [5] | outcome [6] | Potency [7] | outcome [8] | Potency [9]

CCCc1ncc(C(=O)O)s1
inactive: outcome [1] | Potency [2] | Potency [3] | Potency [4] | outcome [5] | outcome [6] | Potency [7] | Potency [9]

COC(=O)c1c(C)cc(O)c(C)c1O
inactive: outcome [1] | Potency [2] | Potency [3] | Potency [4] | outcome [5] | outcome [6] | outcome [8]

C[C@@H]1CCC[C@H](C)N1CCCC(O)(c1ccccc1)c1ccccn1 (some centres not stated)
inactive: outcome [1] | Potency [2] | Potency [3] | Potency [4] | outcome [5] | outcome [6] | Potency [7] | outcome [8]

C/C(=N\O)c1ccc(OCC(=O)N2CCCCC2)cc1
inactive: outcome [1] | Potency [2] | Potency [3] | Potency [4] | outcome [5] | outcome [6] | Potency [7] | outcome [8] | Potency [10]
active: Potency [9] 8.41 µM

CCCCCCCCCCCCCCCCN(C)C
inactive: activity change, negative = cytotoxicity [1] 5.23% [at 6.97 µM] | activity change [2] 0.327% [at 6.97 µM, stronger effect = higher value] | activity change, negative = cytotoxicity [3] 4.22% [at 6.97 µM] | cytotoxicity increase [4] 2.33% [at 6.97 µM] | activity change, negative = cytotoxicity [5] 8.65% [at 8.39 µM] | viability change, negative = cytotoxic [6] 0.99% [at 8.39 µM] | activity, negative = inhibition [7] 15.5% [at 8.39 µM] | activity change, negative = inhibition [8] 15.1% [at 8.39 µM] | activity change, negative = inhibition [9] 2.04% [at 8.39 µM]

C/C=C(\C)C=O
inactive: outcome [1] | Potency [2] | Potency [3] | Potency [4] | outcome [5] | outcome [6] | outcome [8]

CC(=O)c1ccc(O)c(C(N)=O)c1
inactive: outcome [1] | Potency [2] | Potency [3] | Potency [4] | outcome [5] | outcome [6] | Potency [7] | Potency [9]

COCc1nnc(-c2ccc[n+]([O-])c2)n1-c1c(Cl)c(Cl)cc2[nH]c(=O)c(=O)[nH]c12
inactive: outcome [1] | Potency [2] | Potency [3] | Potency [4] | outcome [5] | outcome [6] | Potency [7] | outcome [8]

CC1(C)C(=O)C(C)(C)C1=O
inactive: outcome [1] | Potency [2] | Potency [3] | Potency [4] | outcome [5] | outcome [6] | Potency [7] | Potency [9]

COC(=O)c1ccccc1Cl
inactive: outcome [1] | Potency [2] | Potency [3] | Potency [4] | outcome [5] | outcome [6]

CC(CN1CC(=O)NC(=O)C1)N1CC(=O)NC(=O)C1 (configuration not stated)
inactive: outcome [1] | Potency [2] | Potency [3] | Potency [4] | outcome [5] | outcome [6] | Potency [7] | outcome [8]

CCOC(=O)[C@H](CCc1ccccc1)N[C@H]1CS[C@H](c2cccs2)CN(CC(=O)O)C1=O
inactive: outcome [1] | Potency [2] | Potency [3] | Potency [4] | outcome [5] | outcome [6] | Potency [7] | outcome [8] | Potency [10] | Potency [9]

O=C(O)CCCCCCCCCC(=O)O
inactive: outcome [1] | Potency [2] | Potency [3] | Potency [4] | outcome [5] | outcome [6] | Potency [7] | outcome [8] | Potency [9]

Cc1ccc(OC(=O)CC(C)C)cc1
inactive: outcome [1] | Potency [2] | Potency [3] | Potency [4] | outcome [5] | outcome [6] | outcome [8]

C[C@@H](CN1CC(=O)NC(=O)C1)N1CC(=O)NC(=O)C1
inactive: outcome [1] | Potency [2] | Potency [3] | Potency [4] | outcome [5] | outcome [6] | Potency [7] | outcome [8] | Potency [10] | Potency [9]
